TWEAK Fn14 block: blocks TWEAK-Fn14 interaction in a reporter cell assay | TWEAK-stimulated Fn14 reporter cells, luciferase luminescence, 8 h | inhibition, % at 10 µM | 360,000 compounds, 2% hits | AID 1159606; in the data active = inhibition above about 50%
TROY NFkB inh: inhibitors of TROY-dependent NF-kB signaling; Q293 LMP1-TROYcd NF-kB luciferase reporter, 4 h; inhibition, % at 10 µM; 360,000 compounds, 0.98% hits;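 active = compounds whose plate-normalised and pattern-corrected inhibition of the luciferase reporter signal at the single screening dose is 50% or more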
EBV LMP1 NFkB: inhibitors of Epstein-Barr LMP1-induced NF-kappaB reporter. LMP1-induced NF-kappaB luciferase reporter cells, luminescence. inhibition, % at 12.5 µM. 350,000 compounds, 0.69% hits; in the data active = inhibition above about 41%; inconclusive = no clear call, values can overlap the other calls;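 also: 0% = neutral control wells and 100% = reference inhibitor control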
LGR2 antag: blocks bursicon-induced cAMP signaling via Drosophila LGR2 | HEK293 LGR2, CRE-luciferase, bursicon-stimulated, 4 h | inhibition, % at 9.99 µM | 380,000 compounds, 0.35% hits | AID 720647;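 active = drop in luminescence signal, shown as inhibition above about 50% in the replicate tests, limit read from the data, passing the limit was not always enough; inconclusive = probably only some replicates passing the limit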;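 also: agonist challenge used bursicon conditioned medium at about half maximal strength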
EWS-Fli block: inhibitors of EWS/Fli oncoprotein transcriptional activity; inhibition, % at 12.6 µM; AID 651661; 350,000 compounds, 0.67% hits; A673 NR0B1-luciferase reporter, viability-normalised;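 active = mean inhibition of at least 50% after viability correction, with every replicate also passing that limit; inconclusive = mean reaches 50% but only one of two replicates passes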;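 also: firefly luciferase signal divided by Alamar Blue viability fluorescence both relative to DMSO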
* = called active by the depositor; ? = inconclusive; nt = no result shown; ! = a repeat was not active. Sampled rows, rich in hits. Any-hit rate of the full collection: about 2.5%.

SMILES	TWEAK Fn14 block	TROY NFkB inh	EBV LMP1 NFkB	LGR2 antag	EWS-Fli block
COC(=O)c1sc(NC(=O)c2cc3c(s2)CCCC3)nc1C	11.6	-10.3	-40.4	nt	nt
CO[C@H]1CN(C)C(=O)c2cc(NC(=O)c3ccc(-c4ccccc4)cc3)ccc2OC[C@H](C)NC[C@@H]1C	nt	nt	nt	6.9	58.1*
CCn1c(=Nc2ccc(N3CCOCC3)cc2)ccc2ccccc21	-6.7	3.3	3.2	nt	nt
O=C(Nc1cccc(-c2ccc(N3CCCCC3)nn2)c1)C(F)(F)F	97.1*	71.5*	54.7*	82.5*	nt
CCOC(=O)C(=Cc1ccc(OCc2ccc([N+](=O)[O-])cc2)c(OC)c1)C(=O)OCC	58.1*	30.2	-6.7	nt	nt
CC(C)NC(=O)c1cc(C(=O)c2cc(Cl)ccc2O)coc1=N	68.7*	20.6	-11.7	nt	nt
Cc1cnc(C(=O)OC(C)C(=O)Nc2ccc(Oc3ccccc3)cc2)cn1 (configuration not stated)	-0.7	8.0	71.4*	-10.7	-9.5
COc1ccc2[nH]c(-c3cccc(F)c3)cc(=O)c2c1	-13.1	-19.9	-5.9	-31.4	30.2
COc1ccc(Cl)cc1NC(=O)c1cccc([N+](=O)[O-])c1O	16.4	56.4*	6.9	-20.8	-16.3
C[C@@H]1CN([C@H](C)CO)C(=O)c2cc(NC(=O)NC3CCCCC3)ccc2O[C@@H](C)CCCCO[C@@H]1CN(C)C(=O)c1ccccc1	nt	nt	nt	15.9	1.0
C[C@H](CO)N1C[C@H](C)[C@H](CN(C)S(=O)(=O)c2cn(C)cn2)Oc2ccc(NS(=O)(=O)c3ccc(F)cc3)cc2CC1=O	nt	nt	nt	12.6	-11.2
Cc1ccc(Cc2c(-c3ccccc3)nc3c(C)cc(Br)cn23)cc1	20.6	-12.9	nt	0.3	3.3
Cc1nn(-c2ccccc2)c(C)c1/C=N/NC(=O)CSc1nnc(SCc2ccc(Cl)cc2)s1	83.3*	18.1	-27.9	nt	-29.5
COc1ccc2nc(S(=O)Cc3ncc(C)c(OC)c3C)[nH]c2c1 (configuration not stated)	5.7	2.0	84.4*	0.6	2.0
COc1ccccc1S(=O)(=O)N(C)C[C@H]1OCc2ccccc2-c2c(n(C)c3ccccc23)C(=O)N([C@H](C)CO)C[C@@H]1C	nt	nt	nt	-1.2	19.2
C[C@H]1CN([C@@H](C)CO)S(=O)(=O)c2ccc(-c3ccccc3)cc2O[C@H]1CN(C)C(=O)C1CC1	nt	nt	nt	-4.3	0.2
CCCCn1c(=O)[nH]c(=O)c2c1nc(-c1ccccc1F)n2Cc1ccccc1	0.7	-15.8	3.7	4.1	10.1
O=C(Nc1ccc2c(c1)OCCO2)c1ccc(Cl)c(Cl)c1	-1.2	-23.7	-42.8	-23.3	-102.2
CNc1nnc(-c2ccc(N(C)C)cc2)s1	61.5*	15.9	23.2	nt	nt
O=C(COc1ccc(Br)cc1Br)NC(=S)N1CCCc2ccccc21	63.5*	43.2	-3.6	nt	nt
CCc1c(C(=O)N/N=C/c2ccc(OCc3ccc(F)cc3)c(OC)c2)nnn1-c1nonc1N	54.9*	13.6	-24.9	-13.7	-42.7
CC(C)CNC(=O)COC(=O)C1c2ccccc2Oc2ccccc21	1.4	1.8	65.8*	3.7	-8.7
Cc1cccc(N2CCCn3c2nc2c3c(=O)n(CCN3CCOCC3)c(=O)n2C)c1	108.2*	11.3	7.9	nt	nt
COc1ccccc1-n1cc([C@@H]2C[C@H]3CN(c4ccccc4)C(=O)[C@]34CCCN24)cn1	80.0*	39.6	60.0*	24.8	-13.5
C=CCN1C(=O)N(/C=C/C)c2cccc3cccc1c23	13.0	56.0*	5.6	nt	nt
SMILES	TWEAK Fn14 block	TROY NFkB inh	EBV LMP1 NFkB	LGR2 antag	EWS-Fli block
CCOc1ccc(N(CC(=O)OC)S(=O)(=O)c2ccc3c(c2)n(C)c(=O)c(=O)n3C)cc1	79.9*	-16.4	3.7	0.7	23.7
C=CCN1C(=O)N(c2ccc(F)cc2)C(=O)C1CC(=O)Nc1ccc(Cl)cc1 (configuration not stated)	80.2*	2.7	-1.3	-5.8	-0.6
CCc1n[nH]c(=S)n1/N=C/c1ccc(N(C)c2ccccc2)cc1	-12.9	26.9	75.7*	15.0	20.8
COc1ccc(CC(C)NCC(O)c2ccc(O)c(NC=O)c2)cc1 (configuration not stated)	-40.8	3.0	61.1*!	-0.9	-5.7
O=C1c2ccccc2C2=Nc3ccccc3SC(c3cccc(F)c3)C12 (configuration not stated)	48.0	71.0*	12.2	21.3	nt
CCOC(=O)CCSc1nc(C)c2cc(OC)ccc2n1	-31.3	-47.1	-1.8	nt	nt
CCc1nonc1NC(=O)c1oc2ccc(F)cc2c1C	-17.2	-7.8	41.9*	-7.3	-24.5
O=c1cc(C(F)(F)F)nc(SCc2cccc3ccccc23)[nH]1	-28.0	62.2*	-2.4	4.3	5.9
COc1ccc2nc(-c3ccccn3)[nH]c2c1	49.6	-16.5	4.2	-11.4	-44.4
C[C@H]1CN([C@@H](C)CO)C(=O)c2cc(C#CC3(O)CCCC3)cnc2O[C@@H]1CN(C)Cc1ccccn1	nt	nt	nt	-7.5	-5.3
O=C(Nc1ccc(Cl)cn1)c1ccc2c(Cl)c3c(nc2c1)CCC3	50.7*	59.9*	0.5	-18.3	-69.0
COc1ccc(-c2cc(CCCC(=O)N3CCN(c4ccc(OC)cc4)CC3)no2)cc1	51.3*	24.0	8.7	-7.6	19.3
CO[C@H]1CN(C)C(=O)c2cc(NC(=O)Nc3ccc(Cl)cc3)ccc2OC[C@@H](C)N(C(=O)Nc2c(C)noc2C)C[C@H]1C	nt	nt	nt	-3.0	-5.0
O=C(Nc1ccc2c(c1)OCCO2)c1cc(F)c(F)cc1Cl	-23.5	-55.7	-14.1	-44.5	-89.1
O=C(c1ccncc1)N1CC(=O)N2[C@H](CO)[C@@H](c3ccc(-c4ccccc4)cc3)[C@@H]2C1	nt	nt	nt	-4.1	-4.9
O=[N+]([O-])c1ccc(-c2nc(C(Cl)Cl)c3ccccc3n2)cc1	-35.8	34.1	20.2	41.2	67.4*
COc1ccc(-c2cc(-c3ccccc3)no2)cc1	69.1*	18.4	-21.8	77.6*	39.3
C[C@@H]1CN([C@H](C)CO)C(=O)c2cc(NS(=O)(=O)c3ccccc3)ccc2O[C@@H](C)CCCCO[C@@H]1CN(C)C(=O)Cc1ccccc1	nt	nt	nt	-9.6	1.6
CC(OC(=O)/C=C/c1ccc2ccccc2n1)C(=O)Nc1ccc(S(N)(=O)=O)cc1 (configuration not stated)	58.1*	16.6	-25.4	10.0	11.5
CCCNC(=O)c1ccc(S(N)(=O)=O)cc1	7.0	-12.7	3.9	-14.8	8.4
C[C@H](CO)N1C[C@H](C)[C@H](CN(C)Cc2ccc(C(F)(F)F)cc2)Oc2ccc(NS(=O)(=O)c3cccs3)cc2CC1=O	nt	nt	nt	16.4	-0.5
O=C(NCc1ccco1)C1CC(=O)N(c2ccc(Cl)cc2)C1 (configuration not stated)	-10.4	11.4	-4.4	-41.0	9.4
COc1cccc(CNc2nc3cc(-c4cnn(Cc5ccccc5)c4)sc3c(=O)n2C)c1	68.0*	20.4	nt	nt	14.1
COc1cc(/C=N/NC(=O)c2cccc([N+](=O)[O-])c2)ccc1OCc1ccccc1	-15.1	-21.5	-1.8	-40.4	-73.1
CN(C)C(=O)C[C@H]1CC[C@H](NC(=O)C2CCOCC2)[C@@H](CO)O1	nt	nt	nt	7.5	-2.2

Screening results (PubChem BioAssay)
